Sampled rows, rich in hits. Any-hit rate of the full collection: about 3.8%.
NALP1 yeast inh: NALP1 inhibition; S. cerevisiae NALP1/ASC/caspase-1 growth, X-gal OD620, 72 h; AID 2071; inhibition, % at 10 µM; 280,000 compounds, 0.61% hits; in the data active = inhibition mostly above about 24%, no sharp cut-off; inactive = mostly below about 32%
p-CIP stab down: compounds decreasing mouse p/CIP protein stability; Q05BA5; F442A p/CIP-EGFP cells, EGFP fluorescence, 16 h; decrease of EGFP signal, % at 10 µM; 290,000 compounds, 0.01% hits; AID 1984;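 active = EGFP signal decrease of at least 30% at 10 µM or well 3 SD below plate mean, unless failing retest; inactive = the rest, including hits failing retest or dose response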
HSF1 activator: increases HSF-1 driven luciferase reporter signal. NIH3T3-HGL HSF-1 luciferase reporter, MG132, 8 h; 100% = twice DMSO control signal. activation, % at 9 µM. 300,000 compounds, 1.7% hits;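 active = mean replicate activation of at least 50% with a set share of replicates each reaching 50%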;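 note: 0% = median of the neutral control wells and 100% = twice that signal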
Hsp70 act: transcriptional activators of Hsp70; HeLa Hsp70 promoter luciferase reporter, luminescence; scaled: vehicle 0, proteasome-inhibitor control 100%; activation, % at 10 µM; 200,000 compounds, 0.04% hits; AID 1203;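 active = activation above the mean across all tested compounds plus 3 SD, cutoff set per campaign, cut at about 5.5% in these data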;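 note: 100% = MG132 at 30 µM as the positive control and 0% = DMSO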
HSF1 inh: HSF1 inhibition; 300,000 compounds, 0.77% hits; AID 2098; activity change, negative = inhibition, % at 7.5 µM (by protocol); NIH3T3-HGL HSE-luciferase, MG132-induced, luminescence 8 h; hits give low values;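 active = more than half of replicate wells show activity change below -50%, luminescence cut by over half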;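 note: luciferase reports HSF-1 transcriptional activity via heat shock element; 0% = median of DMSO wells and -100% = zero luminescence signal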
HSP90 inh: HSP90 refolding inhibition in rabbit reticulocyte lysate; luciferase refolding luminescence, 3 h; inhibition, % at 5.6 µM; 290,000 compounds, 0.91% hits;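 active = inhibition above the screen-wide mean plus 3 SD, computed separately per campaign, cut at about 16% in these data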;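 note: 0% = DMSO wells and 100% = 60 µM geldanamycin wells; inhibitors lower the luminescence because luciferase stays unfolded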
Starred values were filed as active, the others as inactive.

Results for Cc1ccc(CNC(=O)CN(c2ccc(C)cc2)S(=O)(=O)c2c(C)n[nH]c2C)cc1 ?
NALP1 yeast inh: 16; p-CIP stab down: 1; HSF1 activator: -1; HSF1 inh: 0; HSP90 inh: 9

How did CC(C)(CO)NC(=O)c1ccc2c(c1)C(=O)c1ccccc1-2 do in these assays?
NALP1 yeast inh: 0; p-CIP stab down: -9; HSF1 activator: 22; HSF1 inh: 10; HSP90 inh: 1

What do the screens show for `O=C(COc1ccc(F)c(Cl)c1)c1ccc[nH]1`?
NALP1 yeast inh: 14; p-CIP stab down: -6; HSF1 activator: 93*; Hsp70 act: 0; HSF1 inh: 63; HSP90 inh: 5

What do the screens show for `Cc1nc2cc(NC(=O)NCCCO)ccc2o1`?
NALP1 yeast inh: 29*; p-CIP stab down: -2; HSF1 activator: -18; Hsp70 act: 0; HSF1 inh: -1; HSP90 inh: 5

Results for O=C(CCN1CCN(Cc2ccccc2)CC1)NNC(=O)Nc1cccc([N+](=O)[O-])c1 ?
NALP1 yeast inh: 26*; p-CIP stab down: -5; HSF1 activator: 49; HSF1 inh: 8; HSP90 inh: -3

What do the screens show for `COc1ccc(C)cc1NC(=O)CSc1nnc(COc2ccc(Cl)cc2)n1Cc1ccco1`?
NALP1 yeast inh: 1; p-CIP stab down: -4; HSF1 activator: 107*; Hsp70 act: 0; HSF1 inh: 50; HSP90 inh: 4

What do the screens show for `CCOC(=O)/C=C/C(=O)Nc1nccs1`?
NALP1 yeast inh: 46*; p-CIP stab down: 20; HSF1 activator: 53*; Hsp70 act: 0; HSF1 inh: 33; HSP90 inh: 4

How did COc1ccccc1/C=C1\SC(=S)N(CCC(=O)Nc2cc(C)on2)C1=O do in these assays?
NALP1 yeast inh: 8; p-CIP stab down: -29; HSF1 activator: 9; HSF1 inh: 6; HSP90 inh: -1

How did CC(OC(=O)CNC(=O)C12CC3CC(CC(C3)C1)C2)C(=O)Nc1ncc(Cl)cc1Cl (stereo not drawn) do in these assays?
NALP1 yeast inh: 40*; p-CIP stab down: -13; HSF1 activator: 6; Hsp70 act: 0; HSF1 inh: 0; HSP90 inh: 6

How did CCc1ccc(CN2CCCC(CCC(=O)N3CCN(c4ccccn4)CC3)C2)o1 (stereo not drawn) do in these assays?
p-CIP stab down: -7; HSF1 activator: -1; HSF1 inh: -4; HSP90 inh: 2

What do the screens show for `Cn1c(NC(=O)/C=C/c2ccc(Cl)c(Cl)c2)cc(=O)n(C)c1=O`?
NALP1 yeast inh: 27; p-CIP stab down: 4; HSF1 activator: 56*; Hsp70 act: 0; HSF1 inh: 44; HSP90 inh: -3

Results for O=C(Cc1ccc(F)cc1)OCC(=O)c1cc2ccccc2o1 ?
NALP1 yeast inh: 9; p-CIP stab down: 5; HSF1 activator: -3; Hsp70 act: 0; HSF1 inh: -3; HSP90 inh: 16*

Results for OC1CCN(Cc2cccc(Oc3ccccc3)c2)CC1 ?
NALP1 yeast inh: 22; p-CIP stab down: 3; HSF1 activator: -62; Hsp70 act: 0; HSF1 inh: -51*; HSP90 inh: -4

How did CCOc1ccccc1NC(=O)CCn1nc(C)c(S(=O)(=O)N2CCCCC2)c1C do in these assays?
NALP1 yeast inh: 18; p-CIP stab down: 8; HSF1 activator: -3; HSF1 inh: -9; HSP90 inh: -3

What do the screens show for `CC[C@@]1(c2ccccc2)C(=O)N(C(=O)OC)N1C(=O)OC`?
NALP1 yeast inh: -9; p-CIP stab down: -9; HSF1 activator: -2; HSF1 inh: 5; HSP90 inh: -5

Results for COC(=O)CNC(=O)COC(=O)/C=C/c1ccc2ccccc2n1 ?
NALP1 yeast inh: -41; p-CIP stab down: -12; HSF1 activator: 14; Hsp70 act: 0; HSF1 inh: 2; HSP90 inh: 1

Results for COc1ccc(N2CCN(CCC(=O)c3ccc4ccccc4c3)CC2)cc1 ?
NALP1 yeast inh: 17; p-CIP stab down: -6; HSF1 activator: 16; HSF1 inh: 3; HSP90 inh: -3

How did COc1cccc(C(=O)c2c(C)c(CCC#N)n3ccccc23)c1OC do in these assays?
NALP1 yeast inh: 2; p-CIP stab down: -12; HSF1 activator: 180*; Hsp70 act: 0; HSF1 inh: 120; HSP90 inh: -1

How did Cc1cccc(CN2CCC(Oc3ccc(C(=O)N4CCCCC4)cc3)CC2)c1 do in these assays?
NALP1 yeast inh: 22; p-CIP stab down: 2; HSF1 activator: -1; HSF1 inh: 5; HSP90 inh: 1

How did CN(CC(=O)Nc1ccccc1C(F)(F)F)C(=O)c1cc([N+](=O)[O-])ccc1N1CCOCC1 do in these assays?
NALP1 yeast inh: -4; p-CIP stab down: 1; HSF1 activator: 15; HSF1 inh: 3; HSP90 inh: -2

Results for COc1ccc(NC(=O)CSc2nccn2Cc2ccco2)cc1OC ?
NALP1 yeast inh: -3; p-CIP stab down: 1; HSF1 activator: 20; HSF1 inh: 3; HSP90 inh: 4

Results for CN1CCN(Cc2nc3ccccc3c(=O)n2Cc2nc(-c3cccc([N+](=O)[O-])c3)cs2)CC1 ?
NALP1 yeast inh: 34*; p-CIP stab down: 7; Hsp70 act: 0; HSP90 inh: -3

What do the screens show for `O=C(Nc1ccc(NC(=O)c2cccs2)c(Cl)c1)c1cccs1`?
NALP1 yeast inh: 1; p-CIP stab down: 0; HSF1 activator: 69*; HSF1 inh: 30; HSP90 inh: 0

How did CC(=O)c1ccc(NC(=O)CSc2nnc(Cn3cnc4ccccc43)o2)cc1 do in these assays?
NALP1 yeast inh: -12; p-CIP stab down: -7; HSF1 activator: 4; Hsp70 act: 0; HSF1 inh: -6; HSP90 inh: -2

How did CCC(C(=O)OC(C)C(=O)Nc1ccc(Cl)cn1)c1ccccc1 (stereo not drawn) do in these assays?
NALP1 yeast inh: 17; p-CIP stab down: 1; HSF1 activator: 7; HSF1 inh: -10; HSP90 inh: -5

How did Cc1ccc(NCC(=O)c2ccccc2)cc1Cl do in these assays?
NALP1 yeast inh: 32; p-CIP stab down: -1; HSF1 activator: -25; Hsp70 act: 0; HSF1 inh: -21; HSP90 inh: -1

What do the screens show for `CCCCn1c(NC(=O)c2ccccc2)c(C#N)c2nc3ccccc3nc21`?
NALP1 yeast inh: -34; p-CIP stab down: -23; Hsp70 act: 0; HSP90 inh: 49*

How did CCCCN1C(=S)NC[C@@H]1Cc1ccc(O)cc1 do in these assays?
NALP1 yeast inh: -8; p-CIP stab down: -13; HSF1 activator: -22; HSF1 inh: 2

How did N#CC(C#N)=C1NC(N)=C(C#N)C(c2ccccc2)=C1C#N do in these assays?
NALP1 yeast inh: 5; p-CIP stab down: 0; HSF1 activator: -15; HSF1 inh: 1; HSP90 inh: -6
